High-throughput results from PubChem.
KB-3-1 cytotox: KB-3-1 parental cell cytotoxicity | KB-3-1 viability, CellTiter-Glo ATP luminescence, 72 h | Potency, µM (doses to about 46.1 µM), most hits filed as cytotoxic | 1.4% of 400,000 active | AID 1347075; further: on the % scale 0 is the no-effect control and ±100 the full control effect; nearly all actives have a fitted effect of over 60% in size
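Cytotoxicity in the drug-sensitive parental line KB-3-1 was scored as loss of CellTiter-Glo luminescence following 72 h incubation with compound. Values come from curve fitting of normalized concentration-response data.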
KB-V1 MDR tox: KB-V1 MDR subline cytotoxicity; KB-V1 MDR cells viability, CellTiter-Glo, 72 h; 3.4% of 400,000 active; Potency, µM (top dose mostly 46.1 µM), usual class: cytotoxic; further: on the % scale 0 is the no-effect control and ±100 the full control effect; nearly all actives have a fitted effect of over 60% in size
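Drug-selected KB-V1 cells, grown in DMEM lacking phenol red with 10% FBS, receive compound titrations; after three days at 37 degrees C, surviving cell ATP is quantified by CellTiter-Glo luminescence and responses normalized and curve-fitted.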
SW480 rerep: inducers of DNA re-replication in SW480 colon cancer cells; AID 624297; 1.8% of 340,000 active; Potency, µM (top dose mostly 46.1 µM), for the others: at the top dose re-replication activation, hits mostly activators; SW480 DNA re-replication, Hoechst DNA content imaging, 48 h; further: % of control where 0% means no effect; nearly all actives have a fitted effect of over 55% in size
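Quantitative HTS format with DMSO vehicle controls; 48 hr drug incubation at 37 C, then 40 min Hoechst staining and scanning imager measurement at 405 nm excitation.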
TSG101-PTAP inh: blocks PTAP/TSG101 interaction to inhibit HIV-1 budding; Q99816; Fluorescence polarization, FITC-PTAP peptide / Tsg101 binding; Potency, µM (titrated, usually from 115 µM), inactives show at the highest dose activity change, negative = inhibition, most hits filed as inhibitors; 340,000 tested, under 10 active; active means well fitted inhibition curve with a large enough effect in the main read-out, with a control signal flat, not every such curve was filed as active; inconclusive means small, poorly fitted or top-dose-only effect, or effect the other way, or a change in a side signal; inactive means no such curve, though single readings can be large or run the other way; further: % of control where 0% means no effect
Target sequence (Q99816 whole entry, looked up): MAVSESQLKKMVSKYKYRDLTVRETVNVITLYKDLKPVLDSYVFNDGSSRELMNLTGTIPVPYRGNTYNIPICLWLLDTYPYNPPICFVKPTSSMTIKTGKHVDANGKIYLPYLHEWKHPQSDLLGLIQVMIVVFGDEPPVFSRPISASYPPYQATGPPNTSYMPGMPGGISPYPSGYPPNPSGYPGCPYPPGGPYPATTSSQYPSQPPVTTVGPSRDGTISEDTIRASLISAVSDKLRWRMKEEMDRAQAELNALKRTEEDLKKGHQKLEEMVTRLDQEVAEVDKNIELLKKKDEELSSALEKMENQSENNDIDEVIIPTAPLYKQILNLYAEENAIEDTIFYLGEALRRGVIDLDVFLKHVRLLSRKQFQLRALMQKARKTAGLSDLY
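Steps: Tsg101 binding domain dispensed (10 uM final), compounds pinned in DMSO, FITC-labeled PTAP-motif peptide added (50 nM final); after 20 min binding at room temperature, polarization measured.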
PINK1 modulator: changes PINK1 expression | PINK1 immunofluorescence, high-content cytometry, 24 h | Potency, µM (doses to about 76.6 µM), for the others: at the top dose activation (PINK1 increase), hits mostly activators | 0.2% of 410,000 active; active means well fitted activation curve with a large enough effect; inconclusive means small, poorly fitted or top-dose-only effect; cell line not stated here; further: % of control where 0% means no effect; nearly all actives have a fitted effect of over 65% in size
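Compound titrations (5 concentrations, 24 h) on a stable cell line; DMSO and CCCP controls. Endpoint: fixed-cell PINK1 immunofluorescence with mitochondrial, cell and nuclear markers, scanned by microplate cytometer.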
MCF10A rerep: induces DNA re-replication in MCF 10a normal breast cells; MCF 10A DNA re-replication, Hoechst nuclear intensity, 48 h; Potency, µM (doses to about 46.1 µM), inactives show at the top dose activity, positive = re-replication, usual class: activators; 2.9% of 350,000 active; AID 624296; further: % of control where 0% means no effect; nearly all actives have a fitted effect of over 50% in size
Starred values were filed as active, the others as inactive; i = inactive; ? = inconclusive; . = not tested or not shown; [ ] = another dose, or the depositor's remark. Most compounds without a hit are left out; they make up all but 6.8% or so of the library. Unless noted, the call rests on the fitted dose curve; in most records, active means well fitted curve in the direction sought with a large enough effect; inconclusive means small, poorly fitted or top-dose-only effect, or another doubt; inactive means no such curve, though single readings can be large; an effect the other way counts as inactive or inconclusive. Potency means the concentration at half of the fitted maximal effect.

SMILES | KB-3-1 cytotox | KB-V1 MDR tox | SW480 rerep | TSG101-PTAP inh | PINK1 modulator | MCF10A rerep
N#C/C(=C/C=C/c1ccccc1)C(=O)Nc1ccccc1 | i | 16µM* | ? | -6% | 7%[38.3 µM] | 17%
COc1cccc(C(=O)NCc2ccc(N3CCN(C(=O)OC(C)(C)C)CC3)cc2)c1 | i | i | 0% | -5% | -2% | 20%
CC(NC(=O)c1ccco1)c1nnc2n1CCN(Cc1ccc(N3CCCC3)cc1)CC2 (stereo not given) | . | . | . | . | 0% | .
COCCCNCCCOc1ccc(Cl)cc1C(C)(C)C | ? | 26µM* | ? | -4% | -4% | ?
Cc1ccc(S(=O)(=O)N2CCCC(c3nc(-c4ccc(C)o4)no3)C2)cc1 (stereo not given) | i | i | 4% | -3% | -1%[38.3 µM] | 2%
Cc1nc(-c2ccc([N+](=O)[O-])cc2)nc2[nH]ccc(=O)c12 | i | i | -12% | -4% | 0% | 10%
Cc1cc(-n2c(C)cc(C(=O)CSc3[nH]c(=O)cc(C(F)(F)F)c3C#N)c2C)no1 | i | i | 3.3µM* | -5% | 0% | ?
CCc1ccc(/C=C/C(=O)c2ccc(N3CCOCC3)cc2)cc1 | ? | i | 14% | 2% | 7% | ?
N#Cc1c(OCC(=O)c2ccccc2)nc2c(c1-c1ccco1)CCc1ccccc1-2 | i | 8.2µM* | 11% | 2% | 0%[38.3 µM] | ?
COc1cc2c(cc1OC)C(C)N(C(=O)c1ccc(C)o1)CC2 (stereo not given) | ? | 16µM* | ? | -1% | 8% | 20%
COc1ccc(OCCSc2nnc(CC(=O)Nc3cccc(Cl)c3Cl)n2C)cc1 | i | ? | 12% | . | -1%[38.3 µM] | 18%
COc1cccc(Cn2c3ccc(NC(=O)CCc4ccc(F)cc4)cc3c(=O)n2C)c1 | 4.1µM* | ? | . | . | 10% | .
C/C(=N\NC(=O)c1cccc([N+](=O)[O-])c1)c1cccc(NC(=O)C2CC2)c1 | i | i | 9% | -3% | 10% | -11%
CCC(C)NCCCOc1ccc(Cl)cc1C(C)(C)C (stereo not given) | i | ? | -11% | -5% | 7% | ?
CC(C)C[C@H](NC(=O)c1nc[nH]c1C(=O)NC1CCN(C(=O)OC(C)(C)C)CC1)C(=O)OC(C)(C)C | ? | i | 1% | -4% | -1% | 13µM*
CC1CCN(C2=NC(=O)/C(=C/c3cn(-c4ccccc4)nc3-c3cccc(S(=O)(=O)N(C)C)c3)S2)CC1 | i | i | 21µM* | 1% | -1% | 5%
Cc1cccc(C2=NN(c3ccccc3)[C@@H](C(=O)N3CCOC3=O)[C@@H]2c2ccc(F)cc2)c1 | i | i | ? | 1% | -1% | ?
c1ccc2c(c1)ccc1ccccc12 | i | i | -4% | 0% | 8% | -1%
CC(c1ccccc1)N(CC(=O)NC1CCCCC1)S(=O)(=O)c1cccc(C(F)(F)F)c1 (stereo not given) | i | ? | ? | -4% | 25% | ?
O=C(c1cc([N+](=O)[O-])ccc1Cl)N1CCN(c2ccccn2)CC1 | i | ? | ? | 0% | 0% | -6%
COc1ccc(S(=O)(=O)N2CCCCCC2)cc1NC(=O)Cc1cc(OC)c(OC)c(OC)c1 | i | 2.3µM* | -57% | -1% | 3% | 8%
Cc1cccc(NC(=O)c2oc3ccccc3c2NC(=O)c2cc(=O)c3cc(Cl)ccc3o2)c1 | i | ? | . | . | 4% | .
CCOC(=O)N1CCN(C(=O)c2ccc3c(c2)N(Cc2ccccc2F)C(=O)c2ccccc2S3(=O)=O)CC1 | i | i | . | . | 1% | .
Oc1cccc(-c2nc3c4c(ncn3n2)-c2ccccc2CC42CCCC2)c1 | i | 7.3µM* | -4% | . | ? | 2.1µM*
CCCCN(CC)C(=O)c1nn(C)c2c1CSc1ccccc1-2 | . | . | . | . | 2% | .
SMILES | KB-3-1 cytotox | KB-V1 MDR tox | SW480 rerep | TSG101-PTAP inh | PINK1 modulator | MCF10A rerep
Cc1cnc(CNc2ncncc2-c2ccccc2C#N)cn1 | . | . | . | . | 3% | .
COc1ccc(NC(=O)NCCCN2CCCC2=O)cc1 | i | i | -2% | -3% | -1% | 1%
COc1cc2c3nnc(-c4ccc(F)cc4)c-3cn(Cc3ccccc3F)c2cc1OC | 15µM* | i | ? | ? | ? | 9.2µM*
CCCCn1nnnc1SCC(=O)Nc1sc2c(c1C#N)CCCC2 | i | ? | 3% | -3% | 4% | 11µM*
Cc1ccccc1CS(=O)(=O)Cc1ccc(C(=O)NCCc2ccc(Cl)cc2)o1 | i | i | . | . | 2% | .
O=c1cnc2cnc(Oc3cccc(Cl)c3)nc2n1Cc1ccc(F)cc1 | . | . | . | . | 4% | .
CCN1CCN(c2ccc(S(=O)(=O)N3CCCCC3)cc2NC(=O)c2ccc([N+](=O)[O-])s2)CC1 | ? | ? | 13µM* | -4% | -2% | ?
COc1ccc(Cl)cc1NC(=O)Cc1coc2c(C)c(C)ccc12 | i | i | . | . | -1% | .
CCN(CC(=O)NCc1ccc(F)cc1)C(=O)COc1ccc(C)c(C)c1 | i | 18µM* | -7% | 0% | 3% | -2%
Cc1nn(Cc2ccccc2)c(=O)c2nn(-c3ccc(Cl)cc3)c(C)c12 | i | 8.2µM* | -22% | -3% | -2% | -6%
CCN(Cc1nc2cc(Cl)ccc2c(=O)[nH]1)C(=O)c1ccc(C)c(NC(=O)c2ccco2)c1 | i | ? | 9% | 0% | 0% | ?
O=C(c1ccccc1C(=O)N1CCN(c2ccccc2)CC1)N1CCN(c2ccccc2)CC1 | i | i | -8% | -11% | 1% | 1%
Cc1c(Cl)cccc1N/C(SCC(=O)N1CCCCCC1)=C(/C#N)c1nc2ccccc2s1 | 21µM* | 15µM* | 15µM* | -3% | 28% | ?
CCOC(=O)c1ccc(NS(=O)(=O)c2ccc(SC)cc2)cc1 | i | 23µM* | 6% | -2% | 5%[38.3 µM] | 23µM*
O=C(Nc1ccc2c(c1)OCCO2)C1CCN(S(=O)(=O)c2cccs2)CC1 | i | 15µM* | -1% | -4% | 4%[38.3 µM] | 10%
Nc1nc2c([nH]c(=S)n2C2OC(CO)C(O)C2O)c(=O)[nH]1 (stereo not given) | . | . | . | . | 0% | .
N#CC1CC(c2ccccc2)Nc2cc(Cl)ccc2N1 (stereo not given) | ? | i | 13µM* | -7% | 6% | ?
Cc1ccccc1NC(=S)N(CCN(C)C)C(C)c1ccccn1 (stereo not given) | i | 16µM* | 4% | -4% | 1% | 15%
